Values joined by “and” are separate entries in the source; they are usually repeats but may differ in a detail not shown here. Identical values can stand only once. Inconclusive results are not listed. Some compounds were tested as several samples or in several runs, with calls that do not always agree. Active and inactive are the calls of the source. Unless noted, calls follow the shape of the dose curve; as a rule, active = well fitted curve in the direction sought with a large enough effect in the repeat runs; inconclusive = weak or mixed curves; inactive = no such curve, though single readings can be large; an effect the other way counts as inactive or inconclusive.
How the values were obtained:
[1] = qHTS assay to identify small molecule agonists of the estrogen receptor alpha (ER-alpha) signaling pathway in the presence of an antagonist - cell viability counter screen (AID 1259386);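 also: cells exposed to compounds for 22 h at 37 °C before the viability read; nearly all actives have a fitted effect of over 30% in size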; also: potency is read from the fitted curve at half-maximal effect
Outline: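 ICI-182,780 at 10.0nM final accompanies the compound titration (15 concentrations, 22hr, 37C) on VM7Luc4E2 cells. The CellTiter-Fluor fluorescence readout runs in the same wells as the luciferase assay.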

[2] = target: Progesterone receptor (Homo sapiens) (UniProt P06401); test: qHTS assay to identify small molecule agonists of the progesterone receptor (PR) signaling pathway (AID 1346784; calls by dose curve; also: nearly all actives have a fitted effect of over 30% in size; also: potency is read from the fitted curve at half-maximal effect)
Outline: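 Cells (PR-UAS-bla HEK 293T, GripTite) were plated in assay medium containing 2% charcoal-stripped FBS and incubated 6 hr. Test compounds in DMSO were added for 16 hr at 37C. FRET substrate was then loaded for 2 hr at room temperature before fluorescence reading.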

[3] = target: Progesterone receptor (Homo sapiens) (UniProt P06401); test: qHTS assay to identify small molecule antagonists of the progesterone receptor (PR) signaling pathway (AID 1346795; active = well fitted inhibition curve with a large enough effect in the signal ratio in the repeat runs, not every such curve was filed as active; the % refers to the signal ratio; also: potency is read from the fitted curve at half-maximal effect)
Outline: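 Antagonist mode: compounds tested against 1 nM (final) promegestone stimulation in HEK293T cells expressing PR-UAS-bla reporter, 16 hr at 37C, 5% CO2; beta-lactamase activity detected via B/G FRET substrate after 2 hr at room temperature.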

[4] = qHTS assay to identify small molecule antagonists of the progesterone receptor (PR) signaling pathway - cell viability counter screen (AID 1346798); also: series mostly up to about 92 µM; nearly all actives have a fitted effect of over 50% in size
Outline: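 Counter screen for cytotoxicity: viability of PR-UAS-bla HEK293T cells was measured with CellTiter-Glo luminescence following 16 hr compound exposure in the presence of R5020.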

[5] = qHTS assay to identify small molecule agonists of the progesterone receptor (PR) signaling pathway - cell viability counter screen (AID 1346799; calls by dose curve; also: nearly all actives have a fitted effect of over 45% in size; also: potency is read from the fitted curve at half-maximal effect)
Outline: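 Cells (PR-UAS-bla HEK293T) are plated at 3,000/well in 2% charcoal-stripped FBS medium, rested 6 hr, dosed and incubated 16 hr at 37C. CellTiter-Glo is then added and luminescence measured after 30 min at room temperature.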

[6] = qHTS assay to identify small molecule antagonists of the TGF-beta/Smad signaling pathway - cell viability counter screen (AID 1346824); also: nearly all actives have a fitted effect of over 50% in size
Outline: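 SBE-bla HEK 293T cells were plated overnight at 37 C, then given compounds in DMSO plus TGF-beta1 (added as 0.25 ng/mL solution) for 5 hr. After the bla read, CellTiter-Glo was added to the same wells and luminescence read after 30 min at room temperature.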

[7] = qHTS assay to identify small molecule agonists of the TGF-beta/Smad signaling pathway - cell viability counter screen (AID 1346829); also: top concentration of the series differs between compounds; nearly all actives have a fitted effect of over 45% in size
Outline: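 SBE-bla HEK 293T cells plated overnight, compound exposure 5 hr at 37 C. Viability read in the same wells by CellTiter-Glo luminescence after 30 min at room temperature, following the beta-lactamase read.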

[8] = Caspase-3/7 induction in HepG2 cells by small molecules, qHTS assay (AID 1346978); also: nearly all actives have a fitted effect of over 15% in size; also: potency is read from the fitted curve at half-maximal effect
Outline: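 Wild-type HepG2 cells (2,000/well) were settled 5 h at 37 C, 5% CO2, then exposed to compounds in DMSO for 17 h. Caspase-3/7 activity was read by luminescence 30 min after adding Caspase-Glo 3/7 reagent at room temperature.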

[9] = Caspase-3/7 induction in CHO-K1 cells by small molecules, qHTS cell viability counter screen (AID 1346979); also: nearly all actives have a fitted effect of over 35% in size; also: potency is read from the fitted curve at half-maximal effect
Outline: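 Cytotoxicity counter screen run in parallel with the caspase-3/7 assay: CHO-K1 cells, 16hr compound treatment at 37C, then CellTiter-Fluor for 1hr before fluorescence reading.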

[10] = Caspase-3/7 induction in CHO-K1 cells by small molecules, qHTS assay (AID 1346980); also: nearly all actives have a fitted effect of over 15% in size
Outline: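 Wild-type cells were seeded at 1,500 per well and settled 5 hr at 37 C, 5% CO2, then exposed to DMSO-dissolved compounds for 17 hr. Caspase-Glo 3/7 reagent was added, and luminescence was read after 30min at room temperature.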

[11] = Caspase-3/7 induction in HepG2 cells by small molecules, qHTS cell viability counter screen (AID 1346981); also: nearly all actives have a fitted effect of over 30% in size; also: potency is read from the fitted curve at half-maximal effect
Outline: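 Multiplexed with the caspase-3/7 assay: HepG2 cells, 16 hr compound treatment, CellTiter-Fluor viability detection by fluorescence.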

[12] = target: Thyrotropin-releasing hormone receptor (Homo sapiens) (UniProt P34981); test: qHTS assay to identify small molecule antagonists of the thyrotropin-releasing hormone receptor (TRHR) signaling pathway (AID 1346877; active = well fitted inhibition curve with a large enough effect in the repeat runs, not every such curve was filed as active; also: series mostly up to about 51 µM)
Outline: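 Screening used HEK293 cells engineered with TRHR, with a brief 5 min room-temperature compound exposure preceding addition of TRH to 1 nM. The read-out was kinetic calcium-dye fluorescence, concentration-response from 15 doses in triplicate.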

[13] = target: Thyrotropin-releasing hormone receptor (Homo sapiens) (UniProt P34981); test: qHTS assay to identify small molecule agonists of the thyrotropin-releasing hormone receptor (TRHR) signaling pathway (AID 1346891; calls by dose curve;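 also: HEK293 cells expressing TRHR with calcium dye readout; series mostly up to about 58 µM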)
Outline: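 Cells: TRHR-Hek293, seeded and incubated 18 h. Dye loading: 2 h at 37 °C. Compound added from DMSO stock by pin tool. Read-out: kinetic calcium fluorescence over 3 min.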

[14] = Human pregnane X receptor (PXR) small molecule agonists, qHTS cell viability counter screen (AID 1346977); also: nearly all actives have a fitted effect of over 50% in size; also: potency is read from the fitted curve at half-maximal effect
Outline: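 Cytotoxicity counter screen run in the same wells as the PXR luciferase assay, using PXR-Luc HepG2 cells in charcoal-stripped serum medium. Viability: CellTiter-Fluor fluorescence after 24hr compound treatment.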

[15] = target: Thyrotropin receptor (Homo sapiens) (UniProt P16473); test: qHTS assay to identify small molecule antagonists of the thyroid stimulating hormone receptor (TSHR) signaling pathway (AID 1259385; calls by dose curve; also: nearly all actives have a fitted effect of over 20% in size)
Outline: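 TSHR-HEK293 cells were plated and held 18 h at 37C/5% CO2, then given compound plus Ro20-1724 and stimulated with TSH at 1.5 ng/mL final. After 30 min at room temperature, cAMP was detected with cAMP-d2/anti-cAMP-cryptate (1 h) by fluorescence.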

[16] = qHTS assay to identify small molecule agonists of the TGF-beta/Smad signaling pathway (AID 1346859; active = well fitted activation curve with a large enough effect in the signal ratio in the repeat runs, not every such curve was filed as active; the % refers to the signal ratio; also: series mostly up to about 77 µM)
Outline: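 Reporter line: HEK 293T with stably integrated SBE-controlled beta-lactamase. Compound exposure lasts 5 hr at 37 C and 5% CO2; substrate loading follows for 2 hr at room temperature, with emission read at 460 and 530 nm.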

[17] = target: Nuclear receptor subfamily 1 group I member 2 (Rattus norvegicus) (UniProt Q9R1A7); test: Rat pregnane X receptor (rPXR) activation by small molecules, qHTS assay (AID 1346983); conditions: rPXR luciferase reporter cells, One-Glo luminescence, 24 h; max activation: stronger effect = higher value; also: nearly all actives have a fitted effect of over 20% in size; also: potency is read from the fitted curve at half-maximal effect
Outline: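 Cell-based rPXR luciferase reporter assay, 2,000 cells per well, rested 5hr at 37 C before compound addition in DMSO, then 24 hr at 37 C. One-Glo reagent was added and luminescence read after 30 min at room temperature.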

[18] = target: Nuclear receptor subfamily 1 group I member 2 (Homo sapiens) (UniProt O75469); test: CYP3A4 induction through human pregnane X receptor (PXR) by small molecules, qHTS assay (AID 1346984); also: nearly all actives have a fitted effect of over 40% in size
Outline: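 qHTS, concentration-response format: HepG2 DPX-2 line, PXR/CYP3A4-luc. Exposure 24 h, 37C. Substrate Luciferin-IPA 3uM final, 3 h. Detection One-Glo, 30 min RT.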

[19] = target: Nuclear receptor subfamily 1 group I member 2 (Homo sapiens) (UniProt O75469); test: Human pregnane X receptor (PXR) activation by small molecules, qHTS assay (AID 1346985); also: nearly all actives have a fitted effect of over 40% in size
Outline: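 DPX-2 cells (HepG2 co-transfected with a PXR response element and a CYP3A4-promoter luciferase construct) were seeded at 2,000 per well, rested 5 hr at 37C, then exposed to DMSO-dissolved compounds for 24 hr. Activation was read as luciferase luminescence.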

[20] = target: Nuclear receptor subfamily 1 group I member 2 (Homo sapiens) (UniProt O75469); test: Human pregnane X receptor (PXR) small molecule agonists, qHTS assay (AID 1346982); also: nearly all actives have a fitted effect of over 35% in size; also: potency is read from the fitted curve at half-maximal effect
Outline: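 We seeded PXR-Luc HepG2 cells in assay medium containing 5% charcoal-stripped FBS, added compounds 5 hr later, incubated 24 hr, and read luminescence with ONE-Glo reagent.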
% is scaled to controls: 0 for no effect and ±100 for the full control effect.

Thyrotropin receptor (Homo sapiens), sequence (P16473 whole entry, looked up): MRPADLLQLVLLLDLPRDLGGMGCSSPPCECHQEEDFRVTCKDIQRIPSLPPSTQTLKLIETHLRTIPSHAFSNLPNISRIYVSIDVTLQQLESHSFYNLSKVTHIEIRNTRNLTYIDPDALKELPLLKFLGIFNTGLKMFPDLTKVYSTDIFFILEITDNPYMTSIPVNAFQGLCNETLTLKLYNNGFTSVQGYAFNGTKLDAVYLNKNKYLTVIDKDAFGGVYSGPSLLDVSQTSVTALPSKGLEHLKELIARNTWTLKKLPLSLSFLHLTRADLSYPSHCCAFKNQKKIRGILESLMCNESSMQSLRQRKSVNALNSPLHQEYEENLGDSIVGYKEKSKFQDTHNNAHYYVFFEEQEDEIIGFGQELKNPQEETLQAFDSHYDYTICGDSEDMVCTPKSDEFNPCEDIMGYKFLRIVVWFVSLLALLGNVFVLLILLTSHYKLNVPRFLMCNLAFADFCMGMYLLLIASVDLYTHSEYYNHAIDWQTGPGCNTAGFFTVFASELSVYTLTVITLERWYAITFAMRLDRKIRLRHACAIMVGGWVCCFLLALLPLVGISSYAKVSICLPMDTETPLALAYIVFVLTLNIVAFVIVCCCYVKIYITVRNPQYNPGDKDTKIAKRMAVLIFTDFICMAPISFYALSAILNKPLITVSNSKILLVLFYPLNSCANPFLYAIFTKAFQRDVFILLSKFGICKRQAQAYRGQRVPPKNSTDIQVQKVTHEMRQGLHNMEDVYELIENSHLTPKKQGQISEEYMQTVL
Nuclear receptor subfamily 1 group I member 2 (Homo sapiens), sequence (O75469 whole entry, looked up): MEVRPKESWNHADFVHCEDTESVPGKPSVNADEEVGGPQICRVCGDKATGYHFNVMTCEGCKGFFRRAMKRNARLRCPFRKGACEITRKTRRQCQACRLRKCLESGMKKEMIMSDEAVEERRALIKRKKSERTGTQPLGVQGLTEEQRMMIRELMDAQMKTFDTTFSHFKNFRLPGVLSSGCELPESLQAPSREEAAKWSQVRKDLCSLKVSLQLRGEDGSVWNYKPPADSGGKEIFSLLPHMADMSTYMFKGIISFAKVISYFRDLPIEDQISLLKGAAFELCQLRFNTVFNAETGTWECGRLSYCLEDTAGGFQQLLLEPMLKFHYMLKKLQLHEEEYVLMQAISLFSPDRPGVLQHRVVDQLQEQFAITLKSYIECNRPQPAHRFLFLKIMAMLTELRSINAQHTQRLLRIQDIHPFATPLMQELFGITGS
Nuclear receptor subfamily 1 group I member 2 (Rattus norvegicus), sequence (Q9R1A7 whole entry, looked up): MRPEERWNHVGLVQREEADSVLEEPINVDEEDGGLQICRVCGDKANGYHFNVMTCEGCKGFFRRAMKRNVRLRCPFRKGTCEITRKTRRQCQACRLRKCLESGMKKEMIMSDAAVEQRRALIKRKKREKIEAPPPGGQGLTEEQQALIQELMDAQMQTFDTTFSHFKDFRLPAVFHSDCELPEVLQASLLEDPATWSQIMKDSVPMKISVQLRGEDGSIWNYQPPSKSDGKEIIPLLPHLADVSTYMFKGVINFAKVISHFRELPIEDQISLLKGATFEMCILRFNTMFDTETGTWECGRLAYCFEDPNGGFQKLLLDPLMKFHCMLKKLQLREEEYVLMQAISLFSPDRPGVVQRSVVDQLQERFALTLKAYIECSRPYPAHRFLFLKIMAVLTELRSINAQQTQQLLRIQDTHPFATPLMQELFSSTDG
Progesterone receptor (Homo sapiens), sequence (P06401 whole entry, looked up): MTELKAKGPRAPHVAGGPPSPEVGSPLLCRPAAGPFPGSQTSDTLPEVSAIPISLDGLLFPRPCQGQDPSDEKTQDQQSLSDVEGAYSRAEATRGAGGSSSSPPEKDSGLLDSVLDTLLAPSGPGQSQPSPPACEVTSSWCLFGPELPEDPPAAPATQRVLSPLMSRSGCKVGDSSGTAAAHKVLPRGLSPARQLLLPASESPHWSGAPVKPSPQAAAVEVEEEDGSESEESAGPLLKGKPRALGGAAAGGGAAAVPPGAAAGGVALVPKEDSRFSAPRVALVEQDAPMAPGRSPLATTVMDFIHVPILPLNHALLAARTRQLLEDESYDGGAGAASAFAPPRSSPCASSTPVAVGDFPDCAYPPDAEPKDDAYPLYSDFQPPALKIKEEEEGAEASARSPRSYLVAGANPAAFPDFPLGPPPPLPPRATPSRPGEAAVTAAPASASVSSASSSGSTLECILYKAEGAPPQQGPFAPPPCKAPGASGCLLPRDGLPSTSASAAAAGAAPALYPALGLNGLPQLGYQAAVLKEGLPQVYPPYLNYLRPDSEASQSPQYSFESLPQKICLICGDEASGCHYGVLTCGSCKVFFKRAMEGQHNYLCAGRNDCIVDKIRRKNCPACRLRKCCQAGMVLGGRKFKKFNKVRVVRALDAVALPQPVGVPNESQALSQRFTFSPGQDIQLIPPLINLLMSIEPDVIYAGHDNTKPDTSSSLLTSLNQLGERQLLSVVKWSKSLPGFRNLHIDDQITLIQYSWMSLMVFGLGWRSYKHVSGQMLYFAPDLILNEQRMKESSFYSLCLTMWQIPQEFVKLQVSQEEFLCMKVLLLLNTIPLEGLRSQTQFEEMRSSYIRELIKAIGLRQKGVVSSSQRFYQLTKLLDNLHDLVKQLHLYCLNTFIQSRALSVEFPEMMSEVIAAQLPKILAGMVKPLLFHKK
Thyrotropin-releasing hormone receptor (Homo sapiens), sequence (P34981 whole entry, looked up): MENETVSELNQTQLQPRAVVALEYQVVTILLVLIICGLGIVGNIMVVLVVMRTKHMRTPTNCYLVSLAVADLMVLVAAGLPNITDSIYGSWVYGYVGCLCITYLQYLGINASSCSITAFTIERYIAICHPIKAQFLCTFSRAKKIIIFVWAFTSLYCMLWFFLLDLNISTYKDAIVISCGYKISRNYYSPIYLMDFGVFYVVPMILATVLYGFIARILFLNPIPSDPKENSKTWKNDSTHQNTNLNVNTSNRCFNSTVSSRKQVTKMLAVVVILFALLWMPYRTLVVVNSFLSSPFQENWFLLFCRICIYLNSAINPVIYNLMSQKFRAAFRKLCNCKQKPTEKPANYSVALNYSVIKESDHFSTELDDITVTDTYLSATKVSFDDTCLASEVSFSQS

Cc1cc(NS(=O)(=O)c2ccc(N)cc2)no1
inactive: Potency [1] | Potency [2] | Potency [3] | Potency [4] | Potency [5] | Potency [6] | Potency [7] | Potency [8] | Potency [9] | Potency [10] | Potency [11]

O=C(O)c1ccc([N+](=O)[O-])cc1
inactive: Potency [1] | Potency [2] | Potency [3] | Potency [4] | Potency [5] | Potency [6] | Potency [7] | outcome [12] | Potency [13] | Potency [14] | Potency [8] | Potency [9] | Potency [10] | Potency [11]

Clc1cc(Cl)c(Cl)cc1Cl
inactive: Potency [1] | Potency [2] | Potency [3] | Potency [4] | Potency [5] | Potency [6] | Potency [7] | Potency [14] | Potency [8] | Potency [9] | Potency [10] | Potency [11]

COC(=O)c1ccccc1O
inactive: outcome [15] | Potency [1] | Potency [2] | Potency [4] | Potency [5] | Potency [6] | Potency [7] | outcome [16] | outcome [12] | Potency [13] | Potency [14] | Potency [8] | Potency [9] | Potency [10] | Potency [11] | max activation [17] -0.564% | outcome [18] | outcome [19]

O=C(Cl)c1c(Cl)c(Cl)c(C(=O)Cl)c(Cl)c1Cl
inactive: Potency [1] | Potency [2] | Potency [3] | Potency [4] | Potency [5] | Potency [6] | Potency [7] | outcome [16] | Potency [13] | Potency [14] | Potency [8] | Potency [9] | Potency [10] | Potency [11] | Potency [20]

NCCc1ccc(O)c(O)c1
active: Potency [14] 30.7 µM
27.4 µM (active) and inactive: Potency [1]
inactive: Potency [2] | Potency [3] | Potency [4] | Potency [5] | Potency [6] | Potency [7] | outcome [16] | outcome [12] | Potency [13] | Potency [8] | Potency [10]
68.8 µM (active) and inactive: Potency [11]
61.3 µM (active) and inactive: Potency [9]

C=C1CC[C@H](O)CC1=C/C=C1\CCC[C@]2(C)[C@@H]([C@H](C)/C=C/[C@H](C)C(C)C)CC[C@@H]12
active: Potency [9] 54 µM and 48.6 µM | Potency [20] 34.1 µM and 30.6 µM
inactive: outcome [15] | Potency [2] | Potency [4] | Potency [5] | Potency [6] | Potency [7] | Potency [14] | Potency [8] | max activation [17] -1.33% | outcome [18] | outcome [19]

CC#C[C@]1(O)CC[C@H]2[C@@H]3CCC4=CC(=O)CCC4=C3[C@@H](c3ccc(N(C)C)cc3)C[C@@]21C
inactive: outcome [15] | Potency [1] | Potency [2] | Potency [4] | Potency [5] | Potency [6] | Potency [7] | Potency [13] | Potency [8] | Potency [10] | outcome [18]
active: Potency [9] 30.6 µM | Potency [11] 30.6 µM | Potency [20] 48.6 µM and 23.7 µM | Potency [17] 10 µM

CC1CC(OC(=O)c2ccccc2O)CC(C)(C)C1 (stereo not drawn)
inactive: outcome [15] | Potency [1] | Potency [2] | Potency [4] | Potency [5] | Potency [6] | Potency [7] | outcome [16] | outcome [12] | Potency [13] | Potency [14] | Potency [8] | Potency [9] | Potency [10] | Potency [11] | max activation [17] -1.96% | outcome [18] | outcome [19]

CCOC(=O)C1OC1c1ccccc1 (stereo not drawn)
inactive: Potency [1] | Potency [2] | Potency [3] | Potency [4] | Potency [5] | Potency [6] | Potency [7] | outcome [12] | Potency [13] | Potency [8] | Potency [9] | Potency [10] | Potency [11] | Potency [20]

CCOC(=O)[C@H](CCc1ccccc1)N[C@@H](C)C(=O)N1Cc2ccccc2C[C@H]1C(=O)O
active: Potency [20] 30.9 µM and 11.9 µM
inactive: Potency [1] | Potency [2] | Potency [4] | Potency [5] | Potency [6] | Potency [7] | outcome [16] | Potency [14] | Potency [8] | Potency [10] | Potency [11] | max activation [17] -0.751% | outcome [18] | outcome [19]

CC(=O)[C@@]1(O)CC[C@H]2[C@@H]3CCC4=CC(=O)CC[C@]4(C)[C@H]3CC[C@@]21C
active: Potency [2] 3.35 µM
inactive: outcome [15] | Potency [1] | Potency [3] | Potency [4] | Potency [6] | Potency [7] | outcome [16] | Potency [13] | Potency [8] | Potency [9] | Potency [10] | Potency [11]

CC(C)n1c(/C=C/[C@@H](O)C[C@@H](O)CC(=O)O)c(-c2ccc(F)cc2)c2ccccc21
active: Potency [5] 0.77 µM | Potency [8] 12.2 µM | Potency [17] 12.6 µM
inactive: Potency [1] | Potency [2] | Potency [6] | Potency [7] | Potency [13] | Potency [14] | Potency [9] | Potency [10] | Potency [11]

CN(C)c1ccc(C(=N)c2ccc(N(C)C)cc2)cc1
2.4 µM (active) and inactive: Potency [8]
inactive: outcome [15] | Potency [2] | Potency [4] | Potency [6] | Potency [7] | outcome [16] | Potency [10]
active: Potency [1] 30.3 µM and 20.9 µM | Potency [14] 17.8 µM and 23.4 µM | Potency [9] 30.3 µM and 18.6 µM | Potency [11] 42.7 µM and 46.7 µM | Potency [20] 2.14 µM and 14.8 µM

O=C1CCCCC1
inactive: Potency [1] | Potency [2] | Potency [3] | Potency [4] | Potency [5] | Potency [6] | Potency [7] | outcome [16] | outcome [12] | Potency [13] | Potency [14] | Potency [8] | Potency [9] | Potency [10] | Potency [11] | Potency [20]

CC1COc2ccccc2N1C(=O)C(Cl)Cl (stereo not drawn)
inactive: outcome [15] | Potency [1] | Potency [2] | Potency [6] | Potency [7] | outcome [12] | Potency [13] | Potency [8] | Potency [10]
active: Potency [3] 30.6 µM and 24.3 µM | Potency [14] 39.8 µM | Potency [9] 27.3 µM and 30.6 µM | Potency [11] 61 µM and 27.3 µM | Potency [20] 61 µM and 54.4 µM

From PubChem BioAssay (Tox21)
